Test results from PubChem BioAssay (Tox21).
Results filed as inconclusive are left out. Unmarked numbers belong to inactive results. Calls of active or inactive are those of the source. The call rests on the fitted dose curve.

Assay: qHTS assay for small molecule agonists of the p53 signaling pathway - cell viability (AID 651633);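 further: p53RE-bla HCT reporter cells with a stable beta-lactamase p53 reporter; nearly all actives have a fitted effect of over 30% in size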
Details: p53RE-bla HCT-116 viability, ATP luminescence, 16 h; series mostly up to 83.3 µM; activity change, negative = cytotoxicity: at the top concentration
Method in brief: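 p53RE-bla cells were treated with compound for 16 hours at 37 C. Cytotoxicity was then measured as CellTiter-Glo luminescence after 30 min at room temperature.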
On the % scale 0 is the no-effect control and ±100 the full control effect.

SMILES | Potency | activity change, negative = cytotoxicity
COC1=C(OC)C(=O)C(C/C=C(\C)CC/C=C(\C)CC/C=C(\C)CC/C=C(\C)CC/C=C(\C)CC/C=C(\C)CC/C=C(\C)CC/C=C(\C)CC/C=C(\C)CCC=C(C)C)=C(C)C1=O | inactive | 
COC(=O)C(CN)c1c[nH]c2ccc(OC)cc12 (configuration not stated) |  | 17.5%
CC(C)CCC[C@@H](C)[C@H]1CC[C@H]2[C@@H]3CC=C4C[C@@H](O)CC[C@]4(C)[C@H]3CC[C@]12C |  | 6.57%
C=N[C@@H](C(=O)N[C@@H]1C(=O)N2[C@@H]1SC(C)(C)[C@@H]2C(=O)O)c1ccccc1 |  | 20.5%
Cc1c(O)c(=O)ccn1C |  | 17.9%
CCOC(=O)COc1ccc2c(=O)cc(-c3ccccc3)oc2c1 | inactive | 
O=C1[O][Bi][O]c2ccccc21 |  | 7.52%
O=P(O)(O)CP(=O)(O)O |  | 2.65%
CC12CCC(C1)C(C)(C)C2=O (configuration not stated) |  | 9.98%
CC(=O)Nc1ccc(OC(C)=O)cc1 |  | -7.97%
CCN(CC)CCOC[C@H]1O[C@@H](O)[C@H](OCCN(CC)CC)[C@@H](O)[C@@H]1O |  | 9.42%
OCC1(CO)COC(C(Cl)(Cl)Cl)OC1 |  | 0.181%
C=C1[C@H](CO)[C@@H](O)C[C@@H]1n1cnc2c(=O)[nH]c(N)nc21 |  | 15.4%
O=S(=O)(O)CC(S)CS (configuration not stated) |  | 26.2%
COc1ccc(/C=N/NC(=O)c2ccncc2)c(C(=O)O)c1OC |  | 21.4%
CCCCCCCCCCCCCCCCCCOCC(COP(=O)([O-])OCC[N+](C)(C)C)OC (configuration not stated) |  | 7.49%
NC(=O)CC[C@@H]1NC(=O)[C@H](Cc2ccccc2)NC(=O)[C@H](Cc2ccc(O)cc2)NC(=O)[C@@H](N)CSSC[C@@H](C(=O)N2CCC[C@H]2C(=O)N[C@@H](CCCN=C(N)N)C(=O)NCC(N)=O)NC(=O)[C@H](CC(N)=O)NC1=O | inactive | 
CCC[C@@H]1C[C@@H](C(=O)N[C@@H]([C@H]2O[C@H](SC)[C@H](OP(=O)(O)O)[C@@H](O)[C@H]2O)[C@H](C)Cl)N(C)C1 | inactive | 
C[C@H](NCCc1ccc(O)cc1)[C@H](O)c1ccc(O)cc1 |  | 11.3%

SMILES | Potency | activity change, negative = cytotoxicity
CC(C)(COP(=O)(O)OP(=O)(O)OC[C@H]1O[C@@H](n2cnc3c(N)ncnc32)[C@H](O)[C@@H]1OP(=O)(O)O)C(O)C(=O)NCCC(=O)NCCS (some centres not stated) |  | -14.2%
CC(CNC(=O)c1cccnc1)NC(=O)c1cccnc1 (configuration not stated) |  | 16.9%
O=C(O)c1cc(O)c2c(c1)[C@H]([C@H]1c3cc(C(=O)O)cc(O)c3C(=O)c3c(O[C@@H]4O[C@H](CO)[C@@H](O)[C@H](O)[C@H]4O)cccc31)c1cccc(O[C@@H]3O[C@H](CO)[C@@H](O)[C@H](O)[C@H]3O)c1C2=O |  | 9.92%
C=CCN1C(=O)C(CC(C)C)NC1=S (configuration not stated) | inactive | 
C[C@H](O)CN(C)C |  | 15.9%
CNC(=O)OCc1cccc(COC(=O)NC)n1 |  | 16.4%
NC(=O)[C@H]1O[C@@H](O)[C@H](O)[C@@H](O)[C@@H]1O |  | 10.7%
O=P(O)(O)C(O)(Cn1ccnc1)P(=O)(O)O |  | 13.9%
NC(=O)[C@@H]1C[C@]2(NC(=O)NC2=O)c2cc(F)ccc2O1 |  | 10.5%
COc1ccc([C@@H]2CC(=O)c3c(O)cc(O[C@@H]4O[C@H](CO[C@@H]5O[C@@H](C)[C@H](O)[C@@H](O)[C@H]5O)[C@@H](O)[C@H](O)[C@H]4O)cc3O2)cc1O |  | 29.2% [at 39.1 µM]
CC[C@H]1OC(=O)C[C@@H](O)[C@H](C)[C@@H](O[C@@H]2O[C@H](C)[C@@H](O[C@H]3C[C@@](C)(O)[C@@H](O)[C@H](C)O3)[C@H](N(C)C)[C@H]2O)[C@@H](CC=O)C[C@@H](C)C(=O)/C=C/C(C)=C/[C@@H]1CO[C@@H]1O[C@H](C)[C@@H](O)[C@@H](OC)[C@H]1OC | inactive | 
NC(=O)C1c2ccccc2CCc2ccccc21 |  | 16.2%
CC(C)=CCC/C(C)=C/CC/C(C)=C/CC/C(C)=C/CC1=C(C)C(=O)c2ccccc2C1=O |  | -15.3%
COc1cc2c(c(OC)c1OC)-c1c(cc3c(c1OC)OCO3)C[C@@H](C)[C@](C)(O)C2 | inactive | 
O=C1CCC(c2ccccc2)(C2CCN(Cc3ccccc3)CC2)C(=O)N1 (configuration not stated) |  | 13.5%
O=C(Cn1cnnn1)N[C@@H]1C(=O)N2C(C(=O)O)=C(CSc3nncs3)CS[C@H]12 | inactive | 
CN[C@H](CC(C)C)C(=O)N[C@H]1C(=O)N[C@@H](CC(N)=O)C(=O)N[C@H]2C(=O)N[C@H]3C(=O)N[C@H](C(=O)N[C@@H](C(=O)O)c4cc(O)cc(O)c4-c4cc3ccc4O)[C@H](O)c3ccc(c(Cl)c3)Oc3cc2cc(c3O[C@@H]2O[C@H](CO)[C@@H](O)[C@H](O)[C@H]2O[C@H]2C[C@](C)(N)C(O)[C@H](C)O2)Oc2ccc(cc2Cl)[C@H]1O (some centres not stated) | inactive | 
CC[C@H]1OC(=O)[C@H](C)C(=O)[C@H](C)[C@@H](O[C@@H]2O[C@H](C)C[C@H](N(C)C)[C@H]2O)[C@](C)(OC)C[C@@H](C)C(=O)[C@H](C)[C@H]2N(CCCCn3cnc(-c4cccnc4)c3)C(=O)O[C@]12C | inactive | 
